The test system of assay [1] is Plasmodium falciparum Sir2 (PF13_0152, Sir2A). Nature of the assay: Plasmodium falciparum Sir2A binding compounds – biochemical, small-molecule microarray, 635 nm fluorescence, primary screen (AID 1098).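 Further: score merges spot fluorescence intensity with its signal-to-noise ratio.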 As to conditions: fluorescence 635 nm, higher = more signal.
Assay [2] is described as follows: probe aDKK1 binding to arrayed compounds – biochemical, biotinylated probe, 635/667 nm fluorescence, primary screen (AID 1099).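 Further: score merges 667nm spot fluorescence with signal to noise across triplicate slides; reference of the scale not given here.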 The settings on record: small-molecule microarray, higher = more signal.
The nature of assay [3]: probe aCHRDL2 binding to arrayed compounds – biochemical, biotinylated probe, 635/667 nm fluorescence, primary screen (AID 1100). As to conditions: small-molecule microarray, higher = more signal.
A short description of assay [4]: change in splice reporter luminescence, either direction, cell-based, HEK293, spliceosome inhibition project, primary screen (AID 1101).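 Further: HEK293 cells carrying a splicing-competent luciferase reporter gene; test concentration not given here.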 The settings on record: HEK293 splicing luciferase reporter, 24 h, higher = more signal, called active from +8 up or from −8 down.
The target in assay [5] is Fibroblast growth factor 10 (Homo sapiens) (UniProt O15520). As to the kind of experiment: compounds binding fibroblast growth factor 10 – biochemical, small-molecule microarray, 635 nm fluorescence, primary screen (AID 1102). As to conditions: FGF10 binding, fluorescence 635 nm, higher = more signal.
Fibroblast growth factor 10 (Homo sapiens), sequence (O15520 whole entry, looked up): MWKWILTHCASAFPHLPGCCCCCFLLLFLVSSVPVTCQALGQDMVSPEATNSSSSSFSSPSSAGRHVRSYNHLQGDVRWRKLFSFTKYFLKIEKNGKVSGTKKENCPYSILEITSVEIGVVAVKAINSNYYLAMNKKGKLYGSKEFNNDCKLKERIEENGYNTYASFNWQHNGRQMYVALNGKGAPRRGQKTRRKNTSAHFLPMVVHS
The subject of assay [6] is glycogen synthase kinase-3 (GSK3A per assay name; protocol says GSK3B). As to the kind of experiment: compounds binding glycogen synthase kinase-3 – biochemical, small-molecule microarray, 635 nm fluorescence, GSK3A, primary screen (AID 1103). Further: the record names both GSK3A and GSK3B. The settings on record: fluorescence 635 nm, higher = more signal.
For assay [7], the target named is Epidermal growth factor receptor (Homo sapiens) (UniProt P00533). As to the kind of experiment: compounds binding epidermal growth factor receptor – biochemical, small-molecule microarray, 635 nm fluorescence, primary screen (AID 1104).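 Further: score merges 667 nm emission intensity with spot signal to noise over triplicate slides.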 As to conditions: EGFR binding, higher = more signal.
Epidermal growth factor receptor (Homo sapiens), sequence (P00533 whole entry, looked up): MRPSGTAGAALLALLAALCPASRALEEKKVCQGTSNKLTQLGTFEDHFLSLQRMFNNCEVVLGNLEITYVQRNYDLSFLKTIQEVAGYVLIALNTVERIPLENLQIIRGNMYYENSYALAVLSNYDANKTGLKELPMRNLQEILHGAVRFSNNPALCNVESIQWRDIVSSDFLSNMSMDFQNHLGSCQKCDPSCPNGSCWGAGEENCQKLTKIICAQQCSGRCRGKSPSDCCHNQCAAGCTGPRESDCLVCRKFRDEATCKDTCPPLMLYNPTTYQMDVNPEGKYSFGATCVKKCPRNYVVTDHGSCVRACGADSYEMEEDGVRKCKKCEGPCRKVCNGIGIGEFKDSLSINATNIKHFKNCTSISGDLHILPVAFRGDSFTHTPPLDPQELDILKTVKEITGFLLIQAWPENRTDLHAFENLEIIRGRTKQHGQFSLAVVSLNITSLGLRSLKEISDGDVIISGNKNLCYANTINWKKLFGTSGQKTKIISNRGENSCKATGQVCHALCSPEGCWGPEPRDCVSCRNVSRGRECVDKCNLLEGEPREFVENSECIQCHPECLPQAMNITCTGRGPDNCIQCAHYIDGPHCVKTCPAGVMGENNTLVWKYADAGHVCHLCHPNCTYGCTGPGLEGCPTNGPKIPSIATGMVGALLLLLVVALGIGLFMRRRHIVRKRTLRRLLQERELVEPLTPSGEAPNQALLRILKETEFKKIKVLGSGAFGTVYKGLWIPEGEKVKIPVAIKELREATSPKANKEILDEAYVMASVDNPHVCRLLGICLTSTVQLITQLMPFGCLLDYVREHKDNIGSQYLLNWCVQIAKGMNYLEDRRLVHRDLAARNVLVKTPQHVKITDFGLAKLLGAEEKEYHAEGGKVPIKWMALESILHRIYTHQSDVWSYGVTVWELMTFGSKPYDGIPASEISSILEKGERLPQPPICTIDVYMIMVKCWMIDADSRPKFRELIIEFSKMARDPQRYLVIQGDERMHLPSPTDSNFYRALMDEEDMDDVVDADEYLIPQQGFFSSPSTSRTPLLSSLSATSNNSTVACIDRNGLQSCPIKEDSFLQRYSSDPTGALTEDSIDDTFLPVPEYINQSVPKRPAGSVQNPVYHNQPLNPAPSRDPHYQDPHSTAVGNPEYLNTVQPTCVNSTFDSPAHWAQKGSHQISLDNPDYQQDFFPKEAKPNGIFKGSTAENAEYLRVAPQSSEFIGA
Assay [8] concerns the target Follistatin-related protein 3 (Homo sapiens) (UniProt O95633). As to the kind of experiment: compounds binding follistatin-related protein 3 – biochemical, small-molecule microarray, 635 nm fluorescence, primary screen (AID 1105).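 Further: score merges emission near 667 nm and signal to noise per printed spot across three slides.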 The settings on record: FSTL3 binding, higher = more signal.
Assay [9] concerns the target Dickkopf-related protein 1 (Homo sapiens) (UniProt O94907). Nature of the assay: small molecules binding DKK1 protein – biochemical, small-molecule microarray, 635 nm fluorescence scan, primary screen (AID 1106).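 Further: score merges emission near 667 nm with signal to noise over three replicate slides.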 As to conditions: higher = more signal.
The subject of assay [10] is Inhibin beta A chain (activin A). Nature of the assay: small molecules binding activin A – biochemical, small-molecule microarray, 635 nm fluorescence scan, primary screen (AID 1107).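 Further: mouse activin A protein probed at 4.33 µg/mL on printed slides; score merges bound-protein fluorescence near 667 nm with spot signal-to-noise.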 As to conditions: INHBA, higher = more signal.

The source made the active and inactive calls.

Follistatin-related protein 3 (Homo sapiens), sequence (O95633 whole entry, looked up): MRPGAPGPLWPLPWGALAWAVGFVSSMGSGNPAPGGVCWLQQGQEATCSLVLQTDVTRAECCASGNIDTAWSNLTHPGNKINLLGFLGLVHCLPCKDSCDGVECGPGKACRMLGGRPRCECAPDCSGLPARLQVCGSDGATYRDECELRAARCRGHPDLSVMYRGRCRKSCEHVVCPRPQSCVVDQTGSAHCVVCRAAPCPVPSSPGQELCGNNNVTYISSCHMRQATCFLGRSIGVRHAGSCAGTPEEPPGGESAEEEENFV
Dickkopf-related protein 1 (Homo sapiens), sequence (O94907 whole entry, looked up): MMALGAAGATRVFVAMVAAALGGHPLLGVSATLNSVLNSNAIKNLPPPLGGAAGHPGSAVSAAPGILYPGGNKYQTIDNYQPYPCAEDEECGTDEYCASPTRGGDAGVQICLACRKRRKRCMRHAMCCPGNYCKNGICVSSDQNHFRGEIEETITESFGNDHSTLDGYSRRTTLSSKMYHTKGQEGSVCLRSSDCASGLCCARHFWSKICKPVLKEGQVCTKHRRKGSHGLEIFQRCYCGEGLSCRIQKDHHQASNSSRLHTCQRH

For `CO[C@H]1O[C@H](CO)[C@@H](OC(=O)Nc2cccc(F)c2)[C@H](OC(=O)c2cc3ccccc3[nH]2)[C@H]1OC(=O)c1cc2ccccc2[nH]1`, the composite z-score in [1] was -0.233; in assay [2], -0.448; in assay [3] it was -0.154; in assay [5], 0.284; in [6] it was -0.199; in assay [7], -0.213. Also, the composite z-score came out at 0.469 in assay [8], 0.135 in [9] and 0.0912 in assay [10]. Moreover, in [4], the z-score is -1.57 (inactive).
As to `C=CCNC(=O)[C@@H]1[C@H]2C(=O)O[C@H](c3ccccc3)[C@H](c3ccccc3)N2[C@H](c2ccc(O)cc2)[C@@]12C(=O)N(C(=O)OCCOC)c1ccc(C#CCC(C(=O)OC)C(=O)OC)cc12`, the composite z-score is 0.533 in assay [1]; -0.0333 in assay [2]; 0.0912 in assay [3]; 1.17 in assay [5]; 0.611 in assay [6]; 0.408 in [7]. Further, the composite z-score in assay [8] was 1; in assay [9], 0.493; in assay [10], 0.273. Further, in assay [4], the z-score was 0.942 (inactive).
`C=C(CCCC)C(=O)CC[C@H](OC(=O)c1ccccc1-c1ccccc1C(=O)O)c1cccc(OCCO)c1`: the composite z-score in assay [1] was 0.642; in assay [2] it was -0.399; in assay [3], -0.454; in assay [5], -0.282; in assay [6], -0.121; in assay [7], -0.988. The composite z-score was -0.578 in assay [8], 0.0668 in assay [9] and 1.33 in [10]. In addition, the z-score in [4] was -0.289 (inactive).
For `COC(=O)[C@@]1(Cc2ccc(F)cc2)[C@H]2c3cc(C(=O)N(C)C)n(Cc4ccsc4Br)c3C[C@H]2CN1C(=O)c1ccccc1`, the composite z-score was determined as 1.3 in assay [1]; 2.31 in [2]; 1.36 in assay [3]; 1.16 in assay [5]; 0.0579 in [6]; 1.51 in assay [7]. Besides, the composite z-score is 0.369 in assay [8], 0.0249 in assay [9] and 0.5 in assay [10]. Further, the z-score in assay [4] is -3.81 (inactive).
Turning to `CCOC(=O)C[C@H]1[C@H](OC(=O)c2cc3ccccc3oc2=O)[C@@H](NC(=O)c2ccc(-c3ccccc3)cc2)c2cc(OCCCO)ccc2N1C(=O)Cc1ccc(OC)cc1`, the composite z-score in assay [1] is 0.782; in assay [2], 0.0384; in [3], -0.037; in assay [5], 1.04; in assay [6] it was 0.889; in assay [7], 0.419. Further, the composite z-score in assay [8] amounted to 0.686; in [9], 0.682; in assay [10], 0.321. Moreover, the z-score in assay [4] is 0.595 (inactive).
Turning to `CC(C)C[C@H]1NC(=O)CNC(=O)[C@@]23C(=O)N[C@@H](Cc4ccccc4)C2[C@H](C)[C@@]2(C)O[C@H]2C3/C=C/C/C=C\CNC1=O` (stereo not given in full), the composite z-score in assay [1] was 0.288; in [2] it was -0.129; in assay [3], -0.671; in assay [5] it was 0.749; in assay [6] it was 0.407; in assay [7] it was 0.181. The figures for the composite z-score in assay [8], in assay [9] and in assay [10] were 0.811, 0.267 and 1.48, respectively. Also, the z-score in [4] is 0.187 (inactive).
`COC(=O)[C@@]1(Cc2ccc(OC)cc2)[C@H]2c3cc(C(=O)N(C)C)n(Cc4c(CO)[nH]cc(C)c4=O)c3C[C@H]2CN1C(=O)c1ccccc1`: the composite z-score in assay [1] is 0.258; in assay [2] it was 0.899; in [3], 0.731; in [5] it was -0.17; in assay [6], 0.664; in assay [7] it was 0.0854. For the same compound, the composite z-score is 0.128 in assay [8], -0.14 in [9] and 0.779 in assay [10]. For the same compound, in assay [4], the z-score is 0.323 (inactive).
Regarding `[N-]=[N+]=NCc1ccccc1C[C@@]1(C(=O)NCCN2CCOCC2)N=C(c2ccc(OCCCO)cc2)O[C@@H]1c1ccccc1`, the composite z-score in [1] was 0.365; in assay [2], 0.809; in assay [3], 0.996; in assay [5], 0.486; in [6], -0.0659; in [7] it was -0.883. The composite z-score is -0.192 in [8], -0.342 in assay [9] and 0.293 in assay [10]. Further, the z-score in assay [4] is 0.995 (inactive).
Take `CC(C)C[C@@H]1NC(=O)[C@@H]2C[C@H](C(=O)NCCCCCCNC(=O)CS)[C@H](c3ccc(O)cc3)N2C1=O`: the composite z-score in assay [1] is 1.57; in assay [2], -0.0965; in assay [3], 0.254; in assay [5] it was 1.45; in assay [6] it was 1.26; in assay [7], 0.672. Further, the figures for the composite z-score in assay [8], in assay [9] and in [10] were 1.47, 1.27 and -0.0334, respectively. Moreover, the z-score in assay [4] is -1.1 (inactive).
Consider `CCOC(=O)C=C1C[C@@H](c2cccc([N+](=O)[O-])c2)O[C@@H](c2cccc([N+](=O)[O-])c2)O1`, for which the composite z-score was 0.765 in assay [1]; 1.15 in [2]; 0.895 in assay [3]; 0.567 in assay [5]; 1.27 in assay [6]; 0.46 in assay [7]. For the same compound, the figures for the composite z-score in assay [8], in [9] and in assay [10] were 0.747, 0.514 and 0.594, respectively. Also, the z-score in assay [4] is 0.435 (inactive).
Regarding `CCCCN1CC=CC23O[C@@H]4/C=C\CCCOC(=O)C4[C@H]2C(=O)N(CCCCCCO)[C@@H]3C1=O` (stereo not given in full), the composite z-score in assay [1] was 0.502; in assay [2] it was -0.196; in assay [3], 0.663; in assay [5], -0.764; in [6] it was -0.755; in assay [7], -1.08. Further, the values for the composite z-score in assay [8], in [9] and in assay [10] were -0.451, -1.75 and 0.627, respectively. In [4], the z-score is -1.09 (inactive).
As to `COc1ccc(NN2C(C(O)c3ccc(F)cc3)C=CC3C(=O)N(C4CCCCC4)C(=O)C32)cc1` (stereo not given), the composite z-score worked out at 0.565 in [1]; 0.959 in assay [2]; 0.763 in assay [3]; 0.995 in assay [5]; 0.928 in assay [6]; 0.801 in assay [7]. Further, the composite z-score in assay [8] stood at 1.01; in [9] it was 0.129; in assay [10], 1.24. The z-score in assay [4] is -0.794 (inactive).
Regarding `CC1(C)OB(/C=C\CC(OC(=O)c2ccncc2)c2ccccc2)OC1(C)C` (stereo not given), the composite z-score is 0.398 in assay [1]; 1.17 in assay [2]; 1.47 in assay [3]; -0.951 in assay [5]; -0.131 in assay [6]; -1.31 in [7]. Besides, the composite z-score is -0.0031 in assay [8], -1.26 in [9] and 1.75 in [10]. For the same compound, in [4], the z-score was 0.639 (inactive).

Source of the values: PubChem BioAssay.
